This note sets out measurements from PubChem BioAssay (NCATS).

Results filed as inconclusive are left out. Active and inactive are the calls of the source. The call rests on the fitted dose curve; in most records, active means well fitted cell-killing curve with a large enough effect; inconclusive means small, poorly fitted or top-dose-only effect, or effect the other way; inactive means no such curve, though single readings can be large or run the other way.
Potency means the concentration at half of the fitted maximal effect.

The experiment in a line: Quantitative High-Throughput drug screen in 47 multiple myeloma cell lines against the NCATS MIPE library collection: Karpas25_ECACC cell viability assay (AID 1918968; further: nearly all actives have a fitted effect of over 35% in size). The note with it: Karpas25 myeloma viability, CellTiter-Glo ATP, 48 h; series mostly up to 45.8 µM. An excerpt:
PI: Beverly A. Mock Ph.D.
Laboratory of Cancer Biology and Genetics,
Center for Cancer Research, National Cancer Institute,
National Institute of Health, Bethesda, Maryland
Drug resistance and disease progression are common in multiple myeloma (MM) patients, underscoring the need for new therapeutic combinations. […] We hypothesized that effective combinations would reduce MYC expression and enhance p16 activity. […] These preclinical data identify potentially useful drug combinations for evaluation in drug-resistant MM and reveal potential mechanisms of combined drug sensitivity.
Described herein is the primary MIPE qHTS used to cherrypick compounds. Validated compounds were then further tested for potential synergistic activiy.
[1] Peat TJ, Gaikwad SM, Dubois W, Gyabaah-Kessie N, Zhang S, Gorjifard S, Phyo Z, Andres M, Hughitt VK, Simpson RM, Miller MA, Girvin AT, Taylor A, Williams D, D'Antonio N, Zhang Y, Rajagopalan A, Flietner E, Wilson K, Zhang X, Shinn P, Klumpp-Thomas C, McKnight C, Itkin Z, Chen L, Kazandijian D, Zhang J, Michalowski AM, Simmons JK, Keats J, Thomas CJ, Mock BA. Drug combinations identified by high-throughput screening promote cell cycle transition and upregulate Smad pathways in myeloma. Cancer Lett. 2023 Aug 1;568:216284. doi: 10.1016/j.canlet.2023.216284. Epub 2023 Jun 24. PMID: 37356470; PMCID: PMC10408729.
SEQUENCE No. (e.g., 1, 2, 3, etc.); […] (e.g., Cells, Incubation, Reagent, etc.); VALUE and DESCRIPTION.
1; Cells; 5 uL; white, solid bottom 1536-well Greiner assay plate.
2; Compounds; 23 nL; Kalypsis pin tool (Wako USA) equipped with a 1536-well pin head to transfer to the assay plates.
3; Incubation; 48 hours; 37C incubation.
4; Reagent;5uL; CellTiter Glo (Promega).
5; Detector; 425V; Luminescence; Viewlux PerkinElmer.
NOTES (numbers refer to Sequence numbers above)
1. The cell-based screening methods employed in this study were like those previously published. Briefly, the corresponding myeloma cell lines were screened in 1,536-well plates with 500 cells, 5-uL per well for inhibition of cell viability (assessed by measuring ATP levels with CellTiterGlo).
2. NCATS MIPE 4.0 library of approved and investigational drugs were added using the Kalypsis pin tool. Wells treated with DMSO only for 100% viability and media only wells for 0% viability were used as controls.
3. The assay plates were covered and incubated for 48 hours in a 37C, 5% CO2 incubator with controlled humidity.
4. After 48 hours, CellTilter-GloTM luminescent substrate mix (Promega) reagent was added to the assay plate and plates we incubated for 5 min at room temperature.
5. Signal was measured as median relative luminescence units on a ViewLux (PerkinElmer) multiplate reader.
[1] Heske CM, Davis MI, Baumgart JT, Wilson K, Gormally MV, Chen L, Zhang X, Ceribelli M, Duveau DY, Guha R, Ferrer M, Arnaldez FI, Ji J, Tran HL, Zhang Y, Mendoza A, Helman LJ, Thomas CJ. Matrix Screen Identifies Synergistic Combination of PARP Inhibitors and Nicotinamide Phosphoribosyltransferase (NAMPT) Inhibitors in Ewing Sarcoma. Clin Cancer Res. 2017 Dec 1;23(23):7301-7311. doi: 10.1158/1078-0432.CCR-17-1121. Epub 2017 Sep 12. PMID: 28899971; PMCID: PMC6636827.
(In general: In ATP-based viability assays light output follows the ATP content of the culture.)
Take `O=C(NCC1CCOCC1)c1cnc(Nc2ccc(Cl)cc2Cl)nc1C(F)(F)F`: the Potency is 4.69 µM (active).

Take `Oc1ccc2c3c1O[C@H]1c4[nH]c5c(c4C[C@@]4(O)[C@@H](C2)N(CC2CC2)CC[C@]314)C[C@@]1(O)[C@H]2Cc3ccc(O)c4c3[C@@]1(CCN2CC1CC1)[C@H]5O4`: the Potency result was “inactive”.

On to `COC1=CC(C)=C[C@@H](C)[C@@H](O)[C@@H](C)CC(C)=CC=C[C@H](OC)[C@H]([C@@H](C)[C@@H](O)[C@H](C)[C@@]2(O)C[C@@H](O)[C@H](C)[C@@H](C(C)C)O2)OC1=O`, for which the Potency is 0.0083 µM (active).

Regarding `O=C(O)CNC(=O)c1c(O)c2ccccc2n(Cc2ccccc2)c1=O`, the Potency result was “inactive”.

`CC[C@@]1(O)C(=O)OCc2c1cc1n(c2=O)Cc2cc3ccccc3nc2-1`: the Potency was 0.0833 µM (active).

On to `CC[C@H]1C=CC=CC[C@@H](C)[C@H](O)[C@@](C)(O)C(=O)[C@@H](C)[C@H](O)[C@@H](C)C(=O)[C@@H](C)[C@H](O)[C@@H](C)C=CC(=O)O[C@@H]2[C@@H](C)[C@H](CC1)O[C@]1(CC[C@H](C)[C@H](C[C@@H](C)O)O1)[C@H]2C`, for which the Potency is 0.001 µM (active).

Consider `Cc1c(C(=O)Nc2cccc(C(F)(F)F)c2)cc(-c2ccccc2)n1CCCN1CCOCC1`, for which the Potency was 11.8 µM (active).

As to `C#C[C@]1(O)C=C[C@@H]2[C@@H]3CCC4=CC(=O)CC[C@@H]4[C@H]3CC[C@@]21CC`, the Potency entry was “inactive”.

Regarding `O=c1[nH]c2ccccc2n1C1CCN(Cc2ccc(-c3[nH]c4cc5ncnc5cc4nc3-c3ccccc3)cc2)CC1`, the Potency is 8.33 µM (active).

As to `CCOC(=O)c1cncn1[C@H](C)c1ccccc1`, the Potency result is “inactive”.

Regarding `CCc1c(C(=O)C(N)=O)c2c(OCC(=O)O)cccc2n1Cc1ccccc1`, the Potency result was “inactive”.

Turning to `COc1cc([C@@H]2c3cc4c(cc3[C@@H](O)C3COC(=O)C32)OCO4)cc(OC)c1O` (stereo not given in full), the Potency is 0.059 µM (active).

Regarding `CCNC(=O)C[C@@H]1N=C(c2ccc(Cl)cc2)c2cc(OC)ccc2-n2c(C)nnc21`, the Potency was 2.09 µM (active).

`CO[C@H]1CCC(O[C@H]2C[C@H]([C@]3(C)CC[C@]4(C[C@H](O)[C@@H](C)[C@@H]([C@@H](C)C=C(C)C(=O)[C@H](C)C[C@H](C)C(=O)O)O4)O3)O[C@]3(O[C@@H]([C@H]4O[C@@](O)(CO)[C@H](C)C[C@H]4C)C[C@H]3C)[C@H]2C)O[C@H]1C` (stereo not given in full): the Potency is 1.48 µM (active).

Take `C1=C2CCCN[C@H]2[C@@H]2C[C@H]1[C@@H]1CCCCN1C2`: the Potency result is “inactive”.

For `Cc1ccccc1-n1c(Cn2cnc3c(N)ncnc32)nc2cccc(C)c2c1=O`, the Potency is 0.187 µM (active).

Turning to `COc1ccc(N(C(=O)Oc2c(C)cccc2C)c2ccnc(Nc3ccc(N4CCN(C)CC4)cc3)n2)c(OC)c1`, the Potency is 2.64 µM (active).

For the compound `C=CCON=C(C[C@H]1O[C@@H]2O[C@]3(C)CC[C@@H]4[C@H](C)CC[C@@H]([C@H]1C)[C@@]24OO3)[C@H]1O[C@@H]2O[C@]3(C)CC[C@H]4[C@H](C)CC[C@@H]([C@@H]1C)[C@@]24OO3`, the Potency is 0.209 µM (active).

As to `CC(C)N[C@@H]1CCn2c(=O)[nH]c3cccc(c32)[C@@H]1O`, the Potency is 0.187 µM (active).

Consider `CC=C(C)C(=O)O[C@H]1C(C)=C2[C@@H]3OC(=O)[C@@](C)(O)[C@@]3(O)[C@@H](OC(=O)CCC)C[C@](C)(OC(C)=O)[C@@H]2[C@@H]1OC(=O)CCCCCCC`, for which the Potency is 0.0833 µM (active).

`CC(C)N(CCNC(=O)CN1CCCC1=O)C(C)C`: the Potency result is “inactive”.

In the case of `C=C[C@@H]1CN2CCC1C[C@@H]2[C@@H](O)c1ccnc2ccccc12` (stereo not given in full), the Potency is 8.33 µM (active).

As to `C[C@@H]1CC[C@H]2[C@@H](C)C(=O)O[C@@H]3O[C@@]4(C)CC[C@H]1[C@]32OO4`, the Potency was 0.469 µM (active).

Turning to `CC=C(C)C(=O)N[C@@H](c1ccccc1)[C@@H](O)C(=O)O[C@H]1C[C@@]2(O)[C@@H](OC(=O)c3ccccc3)[C@@H]3[C@]4(OC(C)=O)CO[C@@H]4C[C@H](O)[C@@]3(C)C(=O)[C@H](OC(C)=O)C(=C1C)C2(C)C`, the Potency entry is “inactive”.

With `CC(C)[C@]12O[C@@H]1[C@@H]1O[C@]13[C@]1(O[C@H]1C[C@@H]1C4=C(CC[C@@]13C)C(=O)OC4)[C@H]2O`, the Potency entry is “inactive”.

On to `CCOP(=O)(OCC)C(C)NC(=O)N(CCCl)N=O` (stereo not given), for which the Potency entry was “inactive”.

In the case of `COc1ccc2c(c1)[C@]13CCCCC1C(C2)N(C)CC3` (stereo not given in full), the Potency result is “inactive”.

`COC1=C[C@@H]2[C@@H]3Cc4ccc(OC)c(O)c4[C@]2(CCN3C)CC1=O`: the Potency is 2.96 µM (active).

As for `C[C@H]([C@H](O)CCC(C)(C)O)[C@H]1CC[C@@]2(O)C3=CC(=O)[C@@H]4C[C@@H](O)[C@@H](O)C[C@]4(C)[C@@H]3CC[C@]12C`, the Potency result was “inactive”.

For the compound `Cc1[nH]nc2ccc(-c3cncc(OC[C@@H](N)Cc4c[nH]c5ccccc45)c3)cc12`, the Potency was 2.35 µM (active).

For the compound `COC[C@H]1OC(=O)c2coc3c2[C@@]1(C)C1=C(C3=O)[C@@H]2CC[C@H](O)[C@@]2(C)C[C@@H]1OC(C)=O`, the Potency was 0.264 µM (active).

Take `C[C@@H]1CC[C@@]2(OC1)O[C@H]1C[C@H]3[C@@H]4CC=C5C[C@@H](O[C@@H]6O[C@H](CO)[C@@H](O[C@@H]7O[C@@H](C)[C@H](O)[C@@H](O)[C@@H]7O)[C@H](O)[C@@H]6O[C@@H]6O[C@@H](C)[C@H](O)[C@@H](O)[C@@H]6O)CC[C@]5(C)[C@@H]4CC[C@]3(C)[C@@H]1[C@H]2C`: the Potency was 3.32 µM (active).

On to `COc1ccc2c(c[n+](C)c3c4cc5c(cc4ccc23)OCO5)c1OC`, for which the Potency is 7.43 µM (active).

Take `COCC1(CO)C(=O)C2CCN1CC2` (stereo not given): the Potency was 3.72 µM (active).

For the compound `C[C@](O)(COc1ccc(C#N)cc1)C(=O)Nc1ccc(C#N)c(C(F)(F)F)c1`, the Potency was 18.7 µM (active).

`CCN1C[C@]2(OC(=O)c3ccccc3NC(C)=O)CC[C@H](OC)[C@@]34[C@H]5CC6[C@@H](OC)C[C@](O)(C(C[C@@H]23)[C@@H]14)[C@@]5(O)[C@@H]6OC`: the Potency result is “inactive”.

With `CC(=O)OCC1=C(C(=O)O)N2C(=O)[C@@H](N)[C@@H]2SC1`, the Potency result was “inactive”.

As to `CN(C)NC(=O)CCC(=O)O`, the Potency result is “inactive”.

Regarding `CC1(N2CCC(n3c([C@@H]4CCCNC4)nc4ccccc43)CC2)CCCCCCC1`, the Potency was 18.7 µM (active).

Take `C[C@H]1CCCC=CC2C[C@H](O)C[C@@H]2[C@H](O)C=CC(=O)O1` (stereo not given in full): the Potency result was “inactive”.
